Test results: PubChem BioAssay (NCATS)
Several values for one entry are separate records, joined by “and”; a condition that tells them apart may be missing. Equal entries are not always repeated. Records with an inconclusive call do not appear. Activity calls are given as the source filed them. The call rests on the fitted dose curve; in most records, active means well fitted curve in the direction sought with a large enough effect; inconclusive means small, poorly fitted or top-dose-only effect, or another doubt; inactive means no such curve, though single readings can be large; an effect the other way counts as inactive or inconclusive.

Columns and labels:
[1] = Viability qHTS for spleen associated tyrosine kinase inhibitor (SYKi) naive MV4-11 cells (AID 1963823); further: nearly all actives have a fitted effect of over 40% in size
In short: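 In this viability screen, compounds acted on SYK inhibitor naive MV4-11 cells for three days (72 hr, 37 C). Remaining viable cells were measured by CellTiter-Glo luminescence following a 10 min room-temperature development.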

[2] = Viability qHTS for spleen associated tyrosine kinase inhibitor (SYKi) drug resistant MV4-11 cells (AID 1963824); further: nearly all actives have a fitted effect of over 35% in size
In short: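 CellTiter-Glo luminescence, read 10 min after reagent addition, reports viability after a 72 hr compound exposure. Cells are an MV4-11 line made resistant to SYK inhibition, seeded at 500 per well onto compound-containing plates.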

[3] = Cellular viability qHTS for adrenocortical cancer (ACC) cell line SW-13 (AID 1963989); settings: SW-13 ACC cells viability, CellTiter-Glo, 48 h; activity (max response): active compounds read low; further: nearly all actives have a fitted effect of over 65% in size;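 on activity (max response): cells grown in serum-free medium with ITS supplement; on the % scale 0 is the no-effect control and ±100 the full control effect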
In short: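 Luminescent ATP read-out (CellTiter-Glo, 20 min at room temperature) measured metabolically competent SW-13 cells after 48 h compound treatment. Final concentrations spanned up to 46 uM; bortezomib served as positive control.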

[4] = Cellular viability qHTS for adrenocortical cancer (ACC) cell line NCI-H295R (AID 1963990); further: nearly all actives have a fitted effect of over 60% in size
In short: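 IC50 and maximal efficacy derive from four-parameter logistic modelling of titration curves, with reads scaled between DMSO-only wells (0%) and doxorubicin hydrochloride (100% inhibition). Compounds spanned up to 46 uM over 48 h.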
Potency means the concentration at half of the fitted maximal effect.

CCCCC1C(=O)NC(=O)N(C2CCCCC2)C1=O (stereo not given)
inactive: Potency [1] | Potency [2] | activity (max response) [3] -4.2% | Potency [4]

C[C@@H]1CN(Cc2ccc(F)cc2)CCN1C(=O)COc1ccc(Cl)cc1NC(N)=O
active: Potency [1] 934 nM | Potency [2] 820 nM | Potency [3] 5010 nM | Potency [4] 20 µM

C[C@H](N)C(=O)c1ccccc1
inactive: Potency [1] | Potency [2] | activity (max response) [3] -8.86% | Potency [4]

ClCc1cccc(Cl)c1
inactive: Potency [1] | Potency [2] | activity (max response) [3] 11% | Potency [4]

Oc1ccc(Cl)cc1Cc1ccccc1
active: Potency [1] 24600 nM | Potency [2] 24600 nM | Potency [3] 35500 nM | Potency [4] 12.6 µM and 23.1 µM

COC(C)(C)CCCC(C)C/C=C/C(C)=C/C(=O)OC(C)C (stereo not given)
inactive: Potency [1] | Potency [2] | activity (max response) [3] 12.4% | Potency [4]

CN1C(=O)NC(=O)C(C)(C2=CCCCC2)C1=O (stereo not given)
inactive: Potency [1] | Potency [2] | activity (max response) [3] -0.484% | Potency [4]

CCCCCCCCCC(=O)O[C@H]1CC[C@H]2[C@@H]3CCC4=CC(=O)CC[C@@H]4[C@H]3CC[C@]12C
inactive: Potency [1] | Potency [2] | activity (max response) [3] 6.32% | Potency [4]

CC(=O)OC[C@H]1O[C@@H]([S-])[C@H](OC(C)=O)[C@@H](OC(C)=O)[C@@H]1OC(C)=O.CC[PH+](CC)CC.[Au]
active: Potency [1] 209 nM | Potency [2] 235 nM | Potency [3] 708 nM | Potency [4] 0.631 µM

CC(CC(C(N)=O)(c1ccccc1)c1ccccc1)N(C)C (stereo not given)
inactive: Potency [1] | Potency [2] | activity (max response) [3] 5.97% | Potency [4]
